Experimental data: PubChem BioAssay (NCATS)
Inconclusive results are not listed. Activity calls are given as the source filed them. Unless noted, calls follow the shape of the dose curve; as a rule, active = well fitted curve in the direction sought with a large enough effect; inconclusive = small, poorly fitted or top-dose-only effect, or another doubt; inactive = no such curve, though single readings can be large; an effect the other way counts as inactive or inconclusive.

Assays:
[1] = Cell Viability - Jurkat (AID 426;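 active = dose-dependent loss of cell ATP signal giving a full or clear fitted curve, ranked by lower potency value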; also: potency is read from the fitted curve at half-maximal effect); conditions: qHTS
How it was run: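 Jurkat (clone E6-1, human T-cell leukemia) cells, 5000/well in complete medium, were exposed to compound for 40 hr at 37 °C. Viability was read as intracellular ATP by CellTiter-Glo luminescence; AC50 came from Hill fits of concentration-response data.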

[2] = Cell Viability - HepG2 (AID 433; calls by dose curve;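 also: potency is read from the fitted curve at half-maximal effect; potency for ATP loss meaning cytotoxicity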); conditions: qHTS
How it was run: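 HepG2 cells, 1500 per well, treated 40 hr at 37 °C in complete medium; viability from intracellular ATP by CellTiter-Glo luminescence. Normalized to DMSO and 100 uM tamoxifen; AC50 from Hill fit of qHTS concentration-response.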

[3] = Cell Viability - MRC5 (AID 434; calls by dose curve;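 also: potency is read from the fitted curve at half-maximal effect; potency reflects cytotoxicity seen as loss of intracellular ATP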); conditions: MRC5 lung fibroblast viability, qHTS
How it was run: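 MRC5 normal human lung fibroblasts (1500/well) were treated with compounds for 40 hr at 37 °C in complete medium, and viable cells were measured as intracellular ATP by CellTiter-Glo luminescence. AC50 came from Hill fits, normalized to DMSO and 100 uM tamoxifen.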

[4] = molecular target: Mitogen-activated protein kinase 10 (Mus musculus) (UniProt Q61831); assay: JNK3 AlphaScreen Assay (AID 530; active = well fitted curve in either direction with a large enough effect, not every such curve was filed as active;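 also: kinase came from lysate of stimulated human HepG2 cells; signal reports phosphorylation of biotinylated GST-cJun 1-79 at Ser73 with 10 µM ATP; % is scaled to controls: 0 for no effect and ±100 for the full control effect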); conditions: JNK3 lysate, c-Jun phosphorylation; series mostly up to 57.1 µM
How it was run: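 JNK3 came from HepG2 lysates pre-activated with IL-1beta and TNF-alpha and phosphorylated biotinylated GST-cJun (1-79) at 10 uM ATP, pH 7.6, room temperature. Compounds were titrated. AlphaScreen signal used anti-phospho-cJun (Ser73) antibody.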

[5] = Cell Viability - N2a (AID 540); conditions: N2a mouse neuroblastoma cell viability; at 92.2 µM (top of the series);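 also: plate controls were DMSO alone for no effect and tamoxifen control for full effect; nearly all actives have a fitted effect of over 45% in size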
How it was run: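 Mouse neuroblastoma N2a cells (1500/well) were preincubated 5 hr at 37 °C, then exposed to compounds for 40 hr at 37 °C in complete medium. Viability was read as intracellular ATP by CellTiter-Glo luminescence; AC50 from Hill fits.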

[6] = Cell Viability - HUV-EC-C (AID 542); conditions: HUV-EC-C endothelial cell viability, qHTS; series mostly up to 92.2 µM; also: % is scaled to controls: 0 for no effect and ±100 for the full control effect; nearly all actives have a fitted effect of over 35% in size
How it was run: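 HUV-EC-C normal human vascular endothelial cells, 1000 cells/well, pre-incubated 5 hr at 37 °C, then exposed to compounds for 40 hr at 37 °C in complete medium. Viability measured as intracellular ATP by CellTiter-Glo luminescence; AC50 from Hill fits.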

[7] = Cell Viability - Mesenchymal (AID 546); conditions: mesenchymal cells viability, qHTS; series mostly up to 91.7 µM;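 also: cells exposed to compound for 40 hours before reading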
How it was run: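 Normal human renal glomerulus-derived kidney mesenchymal cells, 1000 per well in complete medium, were treated with compounds for 40 hr at 37 °C. Viability was read as intracellular ATP by CellTiter-Glo luminescence; AC50 values came from Hill-equation fits of qHTS concentration-response data.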

[8] = Cellular Toxicity (caspase-3) HepG2 (AID 654); conditions: HepG2 caspase-3 activation, luminescence, 0% = DMSO only, 100% = tamoxifen; series mostly up to 92.2 µM;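 also: cells exposed to compound for 16 hours before reading; 0% = DMSO alone and 100% = caspase signal from 100 µM tamoxifen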
How it was run: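 HepG2 cells (1500/well) in complete medium were treated with compounds for 16 hr at 37 °C. Caspase-3/7 activity was then read as luminescence from peptide-aminoluciferin cleavage. AC50 came from Hill fits, normalized to DMSO and 100 uM tamoxifen.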

[9] = Cellular Toxicity (caspase-3) HUV-EC-C (AID 656); conditions: HUV-EC-C cells, caspase-3 activation (apoptosis), vehicle = 0, 100 µM tamoxifen = 100%; series mostly up to 92.2 µM
How it was run: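 HUV-EC-C cells (1000/well) in complete medium, compound-treated 16 h at 37 °C; caspase-3/7 activity read by Caspase-Glo 3/7 luminescence. Normalized to DMSO (basal) and 100 uM tamoxifen (100%); AC50 from Hill-equation concentration-response fits.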

[10] = Cellular Toxicity (caspase-3) SHSY5Y (AID 657); conditions: SH-SY5Y caspase-3 activation, DMSO zero, 10 µM staurosporine = 100%; series mostly up to 91.7 µM
How it was run: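 SH-SY5Y human neuroblastoma cells, 1500/well, exposed to compound for 16 hours at 37 °C in complete medium. Caspase-3/7 activity read by Caspase-Glo luminescence after 1 hr at room temperature, normalized to DMSO and 10 uM staurosporine; AC50 from Hill fit.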

[11] = Cellular Toxicity (caspase-3) BJ (AID 658); conditions: BJ fibroblasts, luminescence, normalized: DMSO 0%, staurosporine 100%; series mostly up to 91.7 µM
How it was run: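 Luminescent aminoluciferin-substrate cleavage reports caspase 3/7 activity in normal human BJ fibroblasts after 16 hr compound exposure at 37 °C. Normalized to DMSO (basal) and 10 uM staurosporine (100%); AC50 from Hill fit of concentration-response.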

[12] = Cellular Toxicity (caspase-3) MRC-5 (AID 659); conditions: MRC-5 cells, luminescence, normalized: DMSO 0%, 10 µM staurosporine 100%; series mostly up to 91.7 µM
How it was run: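 Luminescence from caspase-cleaved aminoluciferin substrate (Caspase-Glo 3/7, 1 hr RT) reports caspase 3/7 activity in MRC-5 lung fibroblasts after 16 hr compound exposure. Normalized to DMSO basal and 10 uM staurosporine as 100%; AC50 from Hill fits.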

[13] = Cellular Toxicity (caspase-3) Mesangial (AID 660); conditions: mesangial cells, normalized: DMSO 0%, 100 µM tamoxifen 100%; series mostly up to 91.7 µM;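 also: cells exposed to compound for 16 h before the caspase read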
How it was run: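 Human renal glomerular mesangial cells (1000/well) were treated with compounds for 16 h at 37 °C in complete medium, then caspase 3/7 activity was read by Caspase-Glo luminescence. Data were normalized to DMSO and 100 uM tamoxifen; AC50 from Hill fits.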

[14] = Cellular Toxicity (caspase-3) SK-N-SH (AID 661); conditions: SK-N-SH caspase-3 activation, qHTS, DMSO as zero, staurosporine as full; series mostly up to 91.7 µM
How it was run: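 SK-N-SH human neuroblastoma cells (1500/well) were treated with compounds for 16 hr at 37 °C in complete medium; caspase 3/7 activity was read by Caspase-Glo luminescence. AC50 came from Hill fits of data normalized to DMSO and 10 uM staurosporine.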

[15] = Cellular Toxicity (caspase-3) H-4-II-E (AID 663); conditions: H-4-II-E rat hepatoma, scaled: DMSO 0%, 100 µM tamoxifen 100%; series mostly up to 92.2 µM;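 also: cells exposed to compound for 16 hr before readout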
How it was run: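 Luminescence from caspase-cleaved aminoluciferin substrate, read 20 min after reagent addition, reports caspase 3/7 activation in rat H-4-II-E cells after 16 hr compound exposure. Normalized to DMSO (basal) and 100 uM tamoxifen (100%); AC50 from Hill fits.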

[16] = Cellular Toxicity (caspase-3) Hek293 (AID 664); conditions: HEK293 caspase-3 activation, DMSO = 0%, 100 µM tamoxifen = 100%; series mostly up to 92.2 µM;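 also: cells exposed to compound for 16 h at 37 °C before readout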
How it was run: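 HEK293 cells were exposed to compounds in complete medium for 16 hr at 37 °C, then caspase-3/7 activity was read by Caspase-Glo 3/7 luminescence after 20 min at room temperature. Data normalized to DMSO and 100 uM tamoxifen; AC50 from Hill fits.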

[17] = Cellular Toxicity (caspase-3) N2a (AID 665); conditions: N2a cells, luminescence, normalized: DMSO 0%, 10 µM staurosporine 100%; series mostly up to 92.2 µM;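 also: compound exposure lasted 16 h at 37 °C before readout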
How it was run: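 Mouse N2a neuroblastoma cells (1500/well) were treated with compounds for 16 h at 37 °C, then caspase-3/7 activity was read by Caspase-Glo luminescence after 1 h at room temperature. Data were normalized to DMSO and 10 uM staurosporine; AC50 from Hill fits.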

[18] = Cellular Toxicity (caspase-3) NIH 3T3 (AID 666); conditions: NIH 3T3 caspase-3 activation, apoptosis/toxicity, 0% DMSO, 100% is 100 µM tamoxifen; series mostly up to 92.2 µM;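 also: 0% = DMSO basal and 100% = 100 µM tamoxifen stimulation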
How it was run: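 Mouse NIH 3T3 fibroblasts (1000 cells/well) were treated with compound for 16 hr at 37°C in complete medium; caspase-3/7 activity was read by Caspase-Glo luminescence. Normalized to DMSO and 100 uM tamoxifen; AC50 from Hill fits.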

[19] = Cellular Toxicity (caspase-3) Renal Proximal Tubule (AID 667); conditions: renal proximal tubule cells; series mostly up to 91.7 µM;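 also: cells exposed to compound for 16 hours at 37 °C before detection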
How it was run: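 Freshly isolated primary rat kidney proximal tubule cells, 1000/well, treated 16 hr at 37 °C, then Caspase-Glo 3/7 luminescence after 1 hr. Normalized to DMSO and 10 uM staurosporine; AC50 from Hill fit.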

[20] = Confirmation and Secondary Assay for Modulators of Hemoglobin Beta Chain Splicing at IVS2 654 locus (AID 910); conditions: HeLa EGFP-654 splicing reporter, GFP fluorescence, 48 h; series mostly up to 46.1 µM;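 also: per-well total GFP intensity by laser scanning cytometry after 2-day treatment; % of control where 0% means no effect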
How it was run: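 HeLa cells stably carrying EGFP interrupted by mutant beta-globin IVS2-654 intron (CMV-driven) were treated with compound for 2 days at 37C; corrected splicing was scored as total peak GFP intensity per well (488 nm excitation, 500-520 nm emission).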

[21] = Cell Viability - LYMP2-001 (AID 921); conditions: LYMP2-001 lymphoblastoid cell viability; series mostly up to 92.2 µM;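 also: cells exposed to compound for 24 h at 37 °C; 0% = DMSO only and full inhibition = tetraoctylammonium bromide control wells; nearly all actives have a fitted effect of over 70% in size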
How it was run: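 Human lymphoblastoid LYMP2-001 cells, 2500 per well, in complete medium, treated 24 h at 37 C. Viability from cellular ATP by CellTiter-Glo luminescence; AC50 from Hill-equation fits of qHTS concentration-response.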

[22] = Confirmation and Secondary Assay for Modulators of Hemoglobin Beta Chain Splicing at IVS2 705 locus (AID 930); conditions: HeLa EGFP-705 splicing reporter, GFP fluorescence, 48 h; series mostly up to 46.1 µM;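 also: HeLa cells stably expressing the EGFP-705 splicing reporter; GFP fluorescence per well restored by corrected splicing of the IVS2-705 intron in EGFP; % of control where 0% means no effect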
How it was run: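 First, HeLa EGFP-705 cells are seeded at 500/well in Optimem with 2% FCS and left overnight. Next, compound or DMSO is added for 2 days. Finally wells are laser-scanned and total peak GFP intensity scored.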

[23] = MultiTox-Fluor Cytotoxicity Assay - LYMP1-001 - Dead Cells (AID 946); conditions: LYMP1-001 lymphoblastoid cells, dead-cell protease fluorescence; series mostly up to 92.2 µM;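 also: 0% = DMSO and 100% = tetraoctylammonium bromide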
How it was run: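 AC50 from Hill fit of concentration-response; data normalized to DMSO (basal) and 15 uM tetraoctylammonium bromide (100%). LYMP1-001 lymphoblastoid cells, 2500/well, 16 hr compound at 37 C; dead-cell protease fluorescence, Ex/Em 485/520.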

Oc1c(Cl)c(Cl)c(Cl)c(Cl)c1Cl
inactive: Potency [2] > 92 µM | Potency [3] > 92 µM | outcome [4] | outcome [6] | outcome [7] | outcome [8] | outcome [9] | outcome [10] | outcome [11] | outcome [12] | outcome [13] | outcome [14] | outcome [15] | outcome [16] | outcome [17] | outcome [18] | outcome [19] | Potency [20] | outcome [21] | outcome [22] | Potency [23]
active: Potency [1] 47.6 µM | activity change, negative = cytotoxicity [5] -109%
